The record followed here is PubChem BioAssay (EPA / NIEHS).

Results filed as inconclusive are left out. More than one record can exist for a structure, and the calls need not agree. Activity calls are given as the source filed them. How the source made its calls, unless noted: active means hit-call score of the fitted dose curve at least 0.9, where 1 is the maximum; inactive means score below 0.9.

Assay [1] is described as follows: ATG_NFI_CIS: Attagene CIS-FACTORIAL HepG2 Assay for human Nuclear Factor I (NFI) (AID 2282989). Particulars: HepG2 cis-regulatory reporter, NFI response element transcription; actives raise or lower the signal. The procedure, abridged:
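Read-out: reporter mRNA via RT-PCR plus capillary electrophoresis with fluorescence detection. Transiently transfected HepG2 (endogenous TF activity on cis promoters), 24 h compound exposure; gain or loss of signal fitted against DMSO.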

The target of assay [2] is Myc proto-oncogene protein (Homo sapiens) (UniProt P01106). Nature of the assay: ATG_Myc_CIS: Attagene CIS-FACTORIAL HepG2 Assay for human Myelocytomatosis (Myc) Proto-Oncogene Transcription Factor (AID 2282990). Conditions: HepG2, Attagene cis-reporter transcription factor activity; actives raise or lower the signal. The method in brief:
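After 24 h chemical treatment of HepG2 cells carrying multiplexed cis-regulated reporter constructs, reporter transcripts quantified by RT-PCR and capillary electrophoresis of fluorescent fragments. Gain or loss fitted against DMSO baseline.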

The nature of assay [3]: ATG_NF_kB_CIS: Attagene CIS-FACTORIAL HepG2 Assay for human Nuclear Factor Kappa B (NF-kB) (AID 2282991). Conditions: HepG2 Attagene cis-factorial NF-kB reporter mRNA; actives raise or lower the signal. The method in brief: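 Multiplexed cis-reporter assay in transiently transfected HepG2. 24 h treatment; RNA isolated, RT-PCR, labelled fragments resolved by CE. DMSO baseline.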

A short description of assay [4]: ATG_Oct_MLP_CIS: Attagene CIS-FACTORIAL HepG2 Assay for human Octamer-Binding Transcription Factor (Oct) (AID 2282993). Conditions: HepG2 Attagene cis-factorial Oct reporter, mRNA; actives raise or lower the signal. The method in brief:
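Read-out: reporter mRNA via RT-PCR plus capillary electrophoresis of 6-FAM-labelled fragments. Transiently transfected HepG2, 24 h exposure, endogenous TF activity on cis elements. Gain or loss of signal fitted relative to DMSO.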

Assay [5] addresses Cellular tumor antigen p53 (Homo sapiens) (UniProt P04637). Nature of the assay: ATG_p53_CIS: Attagene CIS-FACTORIAL HepG2 Assay for human p53 Transcription Factor (AID 2282994). Conditions: HepG2 p53 cis-element reporter, Attagene mRNA; actives raise or lower the signal. The procedure, abridged: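 Transiently transfected HepG2 (multiple cis reporter transcription units); exposure 24 h; reporter RNA via RT-PCR, 6-FAM extension, 2 h HpaI digest at 37 C, CE detection; DMSO baseline.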

The target of assay [6] is Nuclear receptor subfamily 1 group I member 2 (Homo sapiens) (UniProt O75469). Nature of the assay: ATG_PXR_TRANS: Attagene TRANS-FACTORIAL HepG2 Assay for human Pregnane X Receptor (PXR) (AID 2283008; active means hit-call score of the fitted dose curve at least 0.9, where 1 is the maximum). The method in brief: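 Transient HepG2 transfectants carrying multiplexed reporter transcription units; PXR activity read through a Gal4 chimera. 24 h exposure. RT-PCR/CE fluorescence; upward curve fit referenced to DMSO.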

Assay [7] can be described thus: ATG_NRF2_ARE_CIS: Attagene CIS-FACTORIAL HepG2 Assay for human Nuclear Factor Erythroid 2 Related Factor 2 (NFR2) response to Antioxidant Response Elements (ARE) (AID 2282992).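 On AC50: reporter mRNA level measured by RT-PCR and capillary electrophoresis fluorescence.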 Particulars: HepG2 Attagene ARE/NRF2 reporter, transcription factor activity; actives raise or lower the signal. The procedure, abridged: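 Fluorescence intensity of reporter-specific cDNA fragments, separated by capillary electrophoresis, reflects mRNA induction in transfected HepG2 cells at 24 h. Activity is fitted bidirectionally, DMSO serving as baseline.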

In assay [8] the target is human Peroxisome Proliferator-activated Receptor alpha (PPARa), PPARA (gene 5465) (UniProt Q07869). Put plainly: ATG_PPARa_TRANS: Attagene TRANS-FACTORIAL HepG2 Assay for human Peroxisome Proliferator-activated Receptor alpha (PPARa) (AID 2283001; active means hit-call score of the fitted dose curve at least 0.9, where 1 is the maximum;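 on AC50: potency for gain of reporter signal over DMSO so agonist or activator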). The method in brief:
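Reporter transcripts quantified by RT-PCR plus capillary electrophoresis after 24 h treatment, fitted upward relative to DMSO. Cells: human HepG2 transiently carrying multiple GAL4-UAS reporter units driven by NR-Gal4 chimeras.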

Assay [9] concerns the target Peroxisome proliferator-activated receptor gamma (Homo sapiens) (UniProt P37231). Put plainly: ATG_PPARg_TRANS: Attagene TRANS-FACTORIAL HepG2 Assay for human Peroxisome Proliferator-activated Receptor-gamma (PPARg) (AID 2283007; active means hit-call score of the fitted dose curve at least 0.9, where 1 is the maximum). The method in brief:
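Human hepatoma HepG2, transient MRTU transfection, 24 h treatment. mRNA reporter signal by RT-PCR plus capillary electrophoresis, fluorescence detection; fitted for increase over DMSO negative control.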

In assay [10] the target is human Retinoic Acid Receptor gamma (RARg), RARG (gene 5916) (UniProt P13631). Nature of the assay: ATG_RARg_TRANS: Attagene TRANS-FACTORIAL HepG2 Assay for human Retinoic Acid Receptor gamma (RARg) (AID 2283009; active means hit-call score of the fitted dose curve at least 0.9, where 1 is the maximum). The method in brief:
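Transactivation of exogenous RARg-Gal4 fusion measured as reporter transcript induction after 24 h in transfected HepG2 cells. RNA reverse-transcribed, amplified, fluorescently labeled and resolved by capillary electrophoresis; increase relative to DMSO.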

The target in assay [11] is human RAR-related Orphan Receptor beta (RORb), RORB (gene 6096) (UniProt Q92753). Nature of the assay: ATG_RORb_TRANS: Attagene TRANS-FACTORIAL HepG2 Assay for human RAR-related Orphan Receptor beta (RORb) (AID 2283010; active means hit-call score of the fitted dose curve at least 0.9, where 1 is the maximum). The method in brief:
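Read-out is reporter mRNA induction, quantified by RT-PCR with fluorescent capillary electrophoresis, 24 h post-dose in transiently transfected HepG2 expressing exogenous NR-Gal4 chimera. Activity fitted upward versus DMSO.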

Assay [12] in a line: BSK_3C_uPAR: BioMAP Diversity Plus: 3C Assay for Urokinase-type plasminogen activator receptor (uPAR) Biomarker Activity (AID 2282998). Conditions: BioMAP 3C HUVEC, uPAR biomarker ELISA; actives raise or lower the signal. The method in brief:
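HUVEC primary cells; 24 h post-dose; uPAR by ELISA; gain or loss of signal fitted bidirectionally vs DMSO baseline.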
A general note: In an ELISA, binding on a coated surface is turned into a signal by an enzyme label.

Assay [13] can be described thus: BSK_3C_VCAM1: BioMAP Diversity Plus: 3C Assay for Vascular cell adhesion molecule 1 (VCAM1) Biomarker Activity (AID 2282999). Conditions: BioMAP 3C HUVEC, VCAM1 ELISA, cytokine-stimulated; actives raise or lower the signal. The procedure, abridged:
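Activity fitted in both directions relative to DMSO, with ELISA measurement of the surface marker on primary HUVEC (3C) at 24 h post-treatment; parallel SRB staining (0.1% SRB, TCA-fixed, 560 nm) flagged overt cytotoxicity.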

Assay [14] in a line: BSK_4H_Eotaxin3: BioMAP Diversity Plus: 4H Assay for Eotaxin 3 Biomarker Activity (AID 2283000).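 On outcome: CCL26 protein level quantified by ELISA in parallel with SRB cytotoxicity check.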 Conditions: primary human endothelial cells (HUVEC); actives raise or lower the signal. The method in brief: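 Human umbilical vein endothelial cells (BSK_4H system) dosed with test chemical; Eotaxin-3 (CCL26) measured by ELISA 24 h after dosing. Bidirectional curve fitting relative to DMSO negative control as baseline.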

Read-out in assay [15]: Intercellular Adhesion Molecule 1 (ICAM1), ICAM1 (gene 3383)
Nature of the assay: BSK_3C_ICAM1: BioMAP Diversity Plus: 3C Assay for Intercellular Adhesion Molecule 1 (ICAM1) Biomarker Activity (AID 2283003). Conditions: primary human endothelial cells (HUVEC); actives raise or lower the signal. The procedure, abridged: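 ELISA readout of ICAM1 in human umbilical vein endothelial cells in the 3C system, taken 24 h post-dose. Gain or loss of signal versus DMSO was fitted in both directions, with SRB total-protein staining run in parallel.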

Assay [16] in a line: BSK_3C_Proliferation: Cell Proliferation Assessment in the BioMAP Diversity Plus: 3C Assay (AID 2283006).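 On AC50: potency may reflect either rise or fall in cell number versus DMSO.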 Particulars: primary human endothelial cells (HUVEC). The procedure, abridged: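 Proliferation as total protein: sulforhodamine B (0.1%) stain of TCA-fixed subconfluent human umbilical vein endothelial cells, absorbance 560 nm, 48 h after dosing. Activity fitted in both directions against DMSO baseline.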

The target of assay [17] is human RAR-related Orphan Receptor gamma (RORg), RORC (gene 6097) (UniProt P51449). Nature of the assay: ATG_RORg_TRANS: Attagene TRANS-FACTORIAL HepG2 Assay for human RAR-related Orphan Receptor gamma (RORg) (AID 2283011; active means hit-call score of the fitted dose curve at least 0.9, where 1 is the maximum). The method in brief:
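Reporter transcripts from a transfected RORg-GAL4 chimera in HepG2 cells were quantified 24 h after dosing by RT-PCR, 6-FAM labelling, HpaI digestion and capillary electrophoresis; increases over DMSO baseline were fitted.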

In assay [18] the target is human Peroxisome Proliferator-activated Receptor delta (PPARd), PPARD (gene 5467) (UniProt Q03181). Nature of the assay: ATG_PPARd_TRANS: Attagene TRANS-FACTORIAL HepG2 Assay for human Peroxisome Proliferator-activated Receptor delta (PPARd) (AID 2283002; active means hit-call score of the fitted dose curve at least 0.9, where 1 is the maximum). The procedure, abridged: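 Read-out is induced reporter mRNA, quantified by RT-PCR with fluorescent labelling and capillary electrophoresis after 24 h dosing. Cells are HepG2 transiently carrying multiple GAL4-UAS reporter units driven by exogenous NR-GAL4 chimeras; DMSO serves as baseline.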

The target of assay [19] is human Retinoic Acid Receptor beta (RARb), RARB (gene 5915) (UniProt P10826). Put plainly: ATG_RARb_TRANS: Attagene TRANS-FACTORIAL HepG2 Assay for human Retinoic Acid Receptor beta (AID 2283004; active means hit-call score of the fitted dose curve at least 0.9, where 1 is the maximum). The procedure, abridged:
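Induction of reporter mRNA from a chimeric RARb-Gal4 construct was measured by RT-PCR, FAM labelling, HpaI digestion and capillary electrophoresis. Measurements followed 24 h compound treatment of transiently transfected human HepG2 liver cells, with DMSO as baseline.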

Assay [20] concerns the target Retinoic acid receptor alpha (Homo sapiens) (UniProt P10276). Put plainly: ATG_RARa_TRANS: Attagene TRANS-FACTORIAL HepG2 Assay for human Retinoic Acid Receptor alpha (RARa) (AID 2283005; active means hit-call score of the fitted dose curve at least 0.9, where 1 is the maximum). The procedure, abridged:
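Reporter transcripts, measured by RT-PCR with fluorescent labeling and capillary electrophoresis after 24 h dosing, reflect activity of an exogenous human RARa–GAL4 fusion in transiently transfected HepG2. Fitted for increase relative to DMSO.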

Peroxisome proliferator-activated receptor gamma (Homo sapiens), sequence (P37231 whole entry, looked up): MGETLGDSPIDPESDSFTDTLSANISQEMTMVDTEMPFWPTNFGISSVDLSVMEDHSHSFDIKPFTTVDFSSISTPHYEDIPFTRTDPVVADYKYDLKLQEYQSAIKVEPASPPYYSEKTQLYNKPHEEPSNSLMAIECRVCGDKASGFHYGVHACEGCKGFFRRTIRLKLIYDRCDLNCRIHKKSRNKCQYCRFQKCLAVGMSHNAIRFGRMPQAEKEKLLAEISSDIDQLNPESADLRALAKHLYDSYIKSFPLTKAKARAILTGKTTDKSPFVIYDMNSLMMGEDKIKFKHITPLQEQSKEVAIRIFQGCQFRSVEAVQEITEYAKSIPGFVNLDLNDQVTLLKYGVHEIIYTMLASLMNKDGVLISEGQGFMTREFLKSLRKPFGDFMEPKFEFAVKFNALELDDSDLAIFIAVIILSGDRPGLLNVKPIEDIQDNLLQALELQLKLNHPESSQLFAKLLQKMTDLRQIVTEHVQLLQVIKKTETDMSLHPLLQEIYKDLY
human RAR-related Orphan Receptor gamma (RORg), RORC (gene 6097), sequence (P51449 whole entry, looked up, the tested form may be a part): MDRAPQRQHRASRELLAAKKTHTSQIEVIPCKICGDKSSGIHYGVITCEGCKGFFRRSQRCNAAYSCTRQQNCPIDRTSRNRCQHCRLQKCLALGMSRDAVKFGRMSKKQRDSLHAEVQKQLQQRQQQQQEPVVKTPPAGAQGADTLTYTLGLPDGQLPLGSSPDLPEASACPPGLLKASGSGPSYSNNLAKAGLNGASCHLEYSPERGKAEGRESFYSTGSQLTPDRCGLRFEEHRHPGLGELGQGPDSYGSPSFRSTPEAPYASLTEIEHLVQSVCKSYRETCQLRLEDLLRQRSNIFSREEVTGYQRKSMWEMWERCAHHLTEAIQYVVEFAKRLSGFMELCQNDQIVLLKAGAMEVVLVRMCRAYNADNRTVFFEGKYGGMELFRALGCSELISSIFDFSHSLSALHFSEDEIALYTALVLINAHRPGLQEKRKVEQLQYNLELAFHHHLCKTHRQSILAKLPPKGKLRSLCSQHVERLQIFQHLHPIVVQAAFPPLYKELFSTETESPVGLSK
Cellular tumor antigen p53 (Homo sapiens), sequence (P04637 whole entry, looked up): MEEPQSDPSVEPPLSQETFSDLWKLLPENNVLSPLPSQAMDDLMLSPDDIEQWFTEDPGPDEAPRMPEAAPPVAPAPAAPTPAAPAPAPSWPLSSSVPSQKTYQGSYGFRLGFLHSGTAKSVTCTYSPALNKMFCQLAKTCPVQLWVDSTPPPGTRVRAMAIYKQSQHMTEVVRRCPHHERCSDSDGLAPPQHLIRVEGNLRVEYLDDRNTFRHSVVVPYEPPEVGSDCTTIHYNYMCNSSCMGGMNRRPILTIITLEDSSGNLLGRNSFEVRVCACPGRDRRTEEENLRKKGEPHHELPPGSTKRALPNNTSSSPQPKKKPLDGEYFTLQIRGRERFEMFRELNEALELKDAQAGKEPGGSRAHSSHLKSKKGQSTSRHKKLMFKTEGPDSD
human RAR-related Orphan Receptor beta (RORb), RORB (gene 6096), sequence (Q92753 whole entry, looked up, the tested form may be a part): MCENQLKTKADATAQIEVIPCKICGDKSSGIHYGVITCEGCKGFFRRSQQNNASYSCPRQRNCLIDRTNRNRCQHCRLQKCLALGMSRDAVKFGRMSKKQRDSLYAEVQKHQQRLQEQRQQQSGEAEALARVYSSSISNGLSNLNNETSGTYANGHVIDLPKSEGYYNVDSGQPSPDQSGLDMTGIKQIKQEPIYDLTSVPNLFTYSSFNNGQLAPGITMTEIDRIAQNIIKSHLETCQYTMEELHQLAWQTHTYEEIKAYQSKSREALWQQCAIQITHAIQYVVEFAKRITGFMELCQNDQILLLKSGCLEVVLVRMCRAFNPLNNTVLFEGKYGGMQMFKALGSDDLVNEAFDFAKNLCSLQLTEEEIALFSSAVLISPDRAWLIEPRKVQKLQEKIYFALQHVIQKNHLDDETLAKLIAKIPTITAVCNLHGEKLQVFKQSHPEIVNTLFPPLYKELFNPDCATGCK
Nuclear receptor subfamily 1 group I member 2 (Homo sapiens), sequence (O75469 whole entry, looked up, the tested form may be a part): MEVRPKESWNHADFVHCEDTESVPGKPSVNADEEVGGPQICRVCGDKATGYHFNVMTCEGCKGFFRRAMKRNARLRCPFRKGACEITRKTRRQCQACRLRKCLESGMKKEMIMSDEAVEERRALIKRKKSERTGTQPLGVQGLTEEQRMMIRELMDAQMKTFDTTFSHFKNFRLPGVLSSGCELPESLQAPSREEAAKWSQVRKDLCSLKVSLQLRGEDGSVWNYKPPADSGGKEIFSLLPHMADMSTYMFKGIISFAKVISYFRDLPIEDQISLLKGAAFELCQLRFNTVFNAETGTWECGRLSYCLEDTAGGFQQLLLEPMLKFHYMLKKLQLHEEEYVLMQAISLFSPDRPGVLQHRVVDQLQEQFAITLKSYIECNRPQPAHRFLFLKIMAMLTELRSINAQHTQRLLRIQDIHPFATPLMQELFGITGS
Myc proto-oncogene protein (Homo sapiens), sequence (P01106 whole entry, looked up, the tested form may be a part): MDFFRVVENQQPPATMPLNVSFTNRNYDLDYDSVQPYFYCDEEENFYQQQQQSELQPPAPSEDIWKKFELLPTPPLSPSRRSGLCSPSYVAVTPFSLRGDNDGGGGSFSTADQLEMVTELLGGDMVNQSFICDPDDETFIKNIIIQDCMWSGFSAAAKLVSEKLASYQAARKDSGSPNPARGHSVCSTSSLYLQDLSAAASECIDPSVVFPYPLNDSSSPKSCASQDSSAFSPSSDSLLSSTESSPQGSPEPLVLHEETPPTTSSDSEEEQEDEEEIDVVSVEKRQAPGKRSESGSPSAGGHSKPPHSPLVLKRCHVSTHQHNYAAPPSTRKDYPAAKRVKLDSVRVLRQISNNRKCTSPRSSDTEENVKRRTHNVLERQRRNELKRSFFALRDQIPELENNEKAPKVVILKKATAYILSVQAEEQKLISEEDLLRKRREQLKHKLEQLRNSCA
human Peroxisome Proliferator-activated Receptor alpha (PPARa), PPARA (gene 5465), sequence (Q07869 whole entry, looked up, the tested form may be a part): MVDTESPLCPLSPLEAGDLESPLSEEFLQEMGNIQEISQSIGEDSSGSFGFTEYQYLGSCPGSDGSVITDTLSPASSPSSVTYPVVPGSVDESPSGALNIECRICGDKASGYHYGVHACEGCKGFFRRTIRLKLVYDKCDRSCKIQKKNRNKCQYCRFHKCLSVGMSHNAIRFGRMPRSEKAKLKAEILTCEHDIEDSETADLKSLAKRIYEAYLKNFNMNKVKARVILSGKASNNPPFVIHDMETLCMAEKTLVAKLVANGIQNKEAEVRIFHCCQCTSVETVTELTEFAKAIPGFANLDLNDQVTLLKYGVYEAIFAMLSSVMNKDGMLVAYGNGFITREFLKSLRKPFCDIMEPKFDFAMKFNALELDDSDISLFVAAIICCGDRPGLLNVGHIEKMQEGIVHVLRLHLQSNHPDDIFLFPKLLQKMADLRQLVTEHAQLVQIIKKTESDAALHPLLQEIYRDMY
human Retinoic Acid Receptor gamma (RARg), RARG (gene 5916), sequence (P13631 whole entry, looked up, the tested form may be a part): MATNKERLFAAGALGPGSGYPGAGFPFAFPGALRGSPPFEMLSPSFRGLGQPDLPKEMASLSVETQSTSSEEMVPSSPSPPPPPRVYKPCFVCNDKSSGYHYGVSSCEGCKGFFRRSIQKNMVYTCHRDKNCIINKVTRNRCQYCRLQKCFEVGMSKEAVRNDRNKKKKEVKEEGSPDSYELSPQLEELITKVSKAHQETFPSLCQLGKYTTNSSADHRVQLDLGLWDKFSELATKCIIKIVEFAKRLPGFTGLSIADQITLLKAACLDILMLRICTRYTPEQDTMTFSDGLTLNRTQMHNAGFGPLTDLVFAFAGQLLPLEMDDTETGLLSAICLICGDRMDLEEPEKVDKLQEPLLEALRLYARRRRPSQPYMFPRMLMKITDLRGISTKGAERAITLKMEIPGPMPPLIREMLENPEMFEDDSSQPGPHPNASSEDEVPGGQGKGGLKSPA
Retinoic acid receptor alpha (Homo sapiens), sequence (P10276 whole entry, looked up, the tested form may be a part): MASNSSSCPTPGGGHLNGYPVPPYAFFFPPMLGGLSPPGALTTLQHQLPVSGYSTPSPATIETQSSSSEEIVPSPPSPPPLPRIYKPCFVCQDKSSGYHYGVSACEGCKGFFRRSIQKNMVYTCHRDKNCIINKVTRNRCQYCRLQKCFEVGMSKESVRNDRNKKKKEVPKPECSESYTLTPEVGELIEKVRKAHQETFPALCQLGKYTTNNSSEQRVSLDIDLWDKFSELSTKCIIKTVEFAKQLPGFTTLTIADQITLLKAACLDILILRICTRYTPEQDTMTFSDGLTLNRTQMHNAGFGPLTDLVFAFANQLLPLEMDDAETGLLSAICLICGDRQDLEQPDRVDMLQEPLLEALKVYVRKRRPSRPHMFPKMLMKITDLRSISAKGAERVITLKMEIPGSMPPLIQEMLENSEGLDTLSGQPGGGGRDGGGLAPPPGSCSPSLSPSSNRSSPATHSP
human Retinoic Acid Receptor beta (RARb), RARB (gene 5915), sequence (P10826 whole entry, looked up, the tested form may be a part): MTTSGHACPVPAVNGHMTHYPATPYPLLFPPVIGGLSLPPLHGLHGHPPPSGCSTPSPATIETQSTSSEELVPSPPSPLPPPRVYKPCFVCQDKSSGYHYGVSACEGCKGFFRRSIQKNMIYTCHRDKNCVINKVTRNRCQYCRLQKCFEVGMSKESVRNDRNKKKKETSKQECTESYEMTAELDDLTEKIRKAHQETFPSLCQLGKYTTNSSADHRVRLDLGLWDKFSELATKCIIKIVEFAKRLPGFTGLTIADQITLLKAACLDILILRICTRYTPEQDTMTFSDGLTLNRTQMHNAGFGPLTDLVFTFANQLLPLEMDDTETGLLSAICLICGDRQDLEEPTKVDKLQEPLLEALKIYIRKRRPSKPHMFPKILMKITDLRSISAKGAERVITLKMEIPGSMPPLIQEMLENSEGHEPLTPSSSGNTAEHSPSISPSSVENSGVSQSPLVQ

In the case of `CCOc1ccc(N)c([N+](=O)[O-])c1`, the molecule was classed as inactive in [1], in [2], in assay [3], in [4], in assay [5] and in assay [6].

Regarding `COc1cc(NC(=O)CC(C)=O)c(OC)cc1Cl`, the outcome in [1], in assay [2], in [7], in assay [4], in assay [5] and in assay [8] was inactive. For the same molecule, the result in assay [9], in assay [6], in assay [10] and in assay [11] was inactive.

Take `CCCCC(CC)COCC1CO1` (stereo not drawn): the molecule was classed as inactive in [1], in assay [2], in assay [3], in assay [4], in assay [12] and in assay [13]. In addition, the outcome in assay [14], in assay [15], in [16], in [6] and in [17] was inactive. For the same molecule, the AC50 in assay [14] was 3.97 µM (active).

Take `CCCCCCCCCCC=CC#N`: the outcome in [1], in assay [2], in assay [4], in assay [5], in [18] and in assay [11] was inactive. The AC50 is 114 µM (active) in assay [7], 38 µM (active) in assay [8], 28.2 µM (active) in assay [9] and 29.9 µM (active) in assay [6].

Turning to `O=S(=O)(O)CC(O)CCl` (stereo not drawn), the molecule was classed as inactive in assay [1], in assay [2], in [4], in assay [5], in assay [8] and in assay [6]. Moreover, the AC50 in assay [7] was 30 µM (active); in assay [9], 26.4 µM (active).

Take `O=C(C=Cc1ccccc1)OCc1ccccc1`: the outcome in [1], in assay [2], in assay [4], in [5], in assay [8] and in [6] was inactive. In addition, the molecule was classed as inactive in [11] and in assay [17]. Besides, the AC50 in assay [7] is 34.4 µM (active); in assay [9] it was 0.162 µM (active).

For the molecule `C=CCOc1c(Br)cc(Br)cc1Br`, the result in assay [1], in [2], in assay [7], in [4], in assay [5] and in assay [19] was inactive. Also, the molecule was called inactive in [20], in assay [9], in assay [10], in assay [11] and in [17]. Also, the AC50 in assay [12] was 5.76 µM (active); in assay [13] it was 24.3 µM (active); in assay [14], 29.3 µM (active); in assay [15], 28.7 µM (active); in [16], 25.8 µM (active); in assay [6], 27.4 µM (active).

Turning to `C=CC=CC=CCCCCC`, the molecule was called inactive in assay [1], in assay [2], in [4], in [5], in [12] and in assay [13]. Further, the outcome in assay [14], in assay [15], in assay [16] and in assay [11] was inactive. The AC50 in [7] is 20 µM (active); in assay [9], 6.66 µM (active); in assay [6], 6.77 µM (active).

As for `OCCN(CCO)c1ccccc1`, the result in assay [1], in assay [2], in assay [7], in assay [4], in [5] and in assay [8] was inactive. Moreover, the result in [20], in assay [9] and in [6] was inactive.

On to `CC(C)c1ccc2c(C(C)C)cc(C(C)C)c(S(=O)(=O)O)c2c1`, for which the molecule was called inactive in assay [1], in [2], in assay [4], in assay [5], in [8] and in assay [18]. Besides, the molecule was called inactive in assay [19] and in assay [11]. The values for the AC50 in assay [7], in [9] and in assay [6] were 25.9 µM (active), 25.1 µM (active) and 1.23 µM (active), respectively.

With `CCCCC(CC)CCC(CC(C)C)OS(=O)(=O)O` (stereo not drawn), the molecule was called inactive in assay [1], in [2], in assay [4], in assay [5] and in [11]. Also, the AC50 was 100 µM (active) in assay [7] and 5.35 µM (active) in assay [6].

What is called AC50 is the concentration giving half of the maximal activity seen.
